Pf growth 48h: Primary qHTS for delayed death inhibitors of the malarial parasite plastid, 48 hour incubation. P. falciparum luciferase growth in erythrocytes, 48 h. 310,000 compounds, 5.9% hits. Potency, µM (titrated, usually from 28.7 µM), actives largely listed as inhibitors
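Parasite viability was followed by luminescence of a genomically integrated firefly luciferase. Cultures held 0.1% parasitemia at 2% hematocrit (final), incubated under 5% CO2 at 37 C.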
NS1 function inh: qHTS Assay for Inhibitors of Influenza NS1 Protein Function; AID 2326, 2010; Potency, µM (doses to about 46.1 µM); 270,000 compounds, 0.4% hits; calls by dose curve; note: actives are rising curves; nearly all actives have a fitted effect of over 50% in size
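S. cerevisiae expressing influenza A NS1, grown in glucose, washed, then diluted 1:100 into pH 6.0 -URA galactose medium with 23 nl compound. Growth recovery read as OD600; NS1-free strain serves as control.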
Shiga inhibitor: A qHTS for Small Molecule Inhibitors of Shiga Toxin; Vero cells, Shiga toxin protein synthesis inhibition reporter; inhibition, % at 38.7 µM; 290,000 compounds, 9.2% hits; in the data active = inhibition mostly above about 28%, no sharp cut-off; inactive = mostly below about 43%
SARS PLP yeast: qHTS of Yeast-based Assay for SARS-CoV PLP; S. cerevisiae expressing SARS-CoV PLpro, growth rescue; Potency, µM (titrated, usually from 32.9 µM), most hits filed as activators; 330,000 compounds, 0.19% hits; calls by dose curve; note: nearly all actives have a fitted effect of over 55% in size
Pf growth 96h: Primary qHTS for delayed death inhibitors of the malarial parasite plastid, 96 hour incubation. P. falciparum luciferase reporter growth, 96 h. Potency, µM (series often up to 28.7 µM), actives largely listed as inhibitors. 320,000 compounds, 6.9% hits
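Readout is luminescence from an integrated firefly luciferase in P. falciparum. Red cells, 2% hematocrit and 0.05% parasitemia final, were cultured with compound through two parasite generations (96 hours) at 37 C, 5% CO2.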
CHX counter: Cycloheximide Counterscreen for Small Molecule Inhibitors of Shiga Toxin; cell reporter, cycloheximide protein synthesis inhibition counterscreen; AID 2314, 2010; max response, %; 300,000 compounds, 12% hits; in the data active = max response mostly above about 13%, no sharp cut-off; inactive = mostly below about 14%; note: read at 38.3 µM for the half of the compounds with a filed dose
Large screens that a line does not name were inactive. In the library only some 21% were active in any assay of this set; here they are far more common. Unless noted, calls come from the whole dose curve; as a rule, active = well fitted inhibition curve with a large enough effect; inconclusive = small, poorly fitted or top-dose-only effect, or another doubt; inactive = no such curve, though single readings can be large or run the other way.

Cc1ccc(NC(=O)Nc2cnc3ccccc3c2)cc1	Pf growth 48h inconclusive, Shiga inhibitor 45, CHX counter 30
COc1ccc(N2CCN(CC(=O)Nc3cccc(S(=O)(=O)N4CCOCC4)c3)CC2)cc1	Pf growth 96h inconclusive
CC(=O)N1CCN(CC(O)COc2ccc(Br)cc2)CC1 (stereo not given)	Pf growth 96h inconclusive
CC(=C/c1ccccc1)/C=N/NC(=O)c1nnn(-c2nonc2N)c1CN1CCC(C)CC1	Pf growth 48h inconclusive, Pf growth 96h inconclusive
c1ccc(Nc2nc3ccccc3[nH]2)nc1	Pf growth 48h inconclusive, Shiga inhibitor 86, SARS PLP yeast inconclusive, Pf growth 96h inconclusive, CHX counter 70
COC(=O)C(C)n1cnc2c(nnn2-c2ccccc2)c1=O (stereo not given)	none
O=C(CSCc1ccc(F)cc1)NCc1cccs1	none (no result: NS1 function inh)
O=C(CN1C(=O)c2ccccc2C1=O)NN1C(=O)c2ccccc2C1=O	none
CC(C)N1CCc2c(sc(NC(=S)NC(=O)c3ccccc3)c2C#N)C1	Pf growth 48h 10µM, Shiga inhibitor 39, Pf growth 96h 0.47µM, CHX counter 45
CC(C)=CCN1CCN(Cc2cccc3nonc23)CC1CCO (stereo not given)	Pf growth 96h 2.1µM
C[C@H](C(=O)O)c1ccc2cc(O)ccc2c1	none (no result: Pf growth 48h, NS1 function inh, SARS PLP yeast, Pf growth 96h)
CCCOc1ccc(N/C=C/C(=O)c2ccc(OC)c(OC)c2)cc1	Pf growth 48h inconclusive
O=C(Nc1ccc(Br)cc1F)c1ccc2c(c1)N(Cc1ccccc1)C(=O)CS2=O (stereo not given)	Pf growth 48h inconclusive, SARS PLP yeast inconclusive, Pf growth 96h inconclusive
Cc1ccc(C(C[N+](=O)[O-])n2nc(C)cc2C)cc1 (stereo not given)	Pf growth 48h inconclusive (no result: Pf growth 96h)
O=C(CNC(=O)c1ccccc1)OCc1nc2ccccc2s1	Shiga inhibitor 49, CHX counter 42
O=C1NC2(CCCCC2)C(=O)N1Cc1ccc([N+](=O)[O-])cc1	none
CCOc1ccc(N/C=C/C(=O)c2ccc(OC)c(OC)c2)cc1	Shiga inhibitor 82.5, CHX counter 40.6
CC(=O)c1cccc(NC(=O)N2CCCC2C(=O)Nc2cccc(C)c2C)c1 (stereo not given)	Pf growth 96h 2.9µM
O=C(c1ccc2c(c1)OCO2)N1CCc2ccccc2C1	Shiga inhibitor 55.1, CHX counter 70.4
CCC(C)c1ccc(NC(=O)COc2c(F)c(F)c(C(F)(F)F)c(F)c2F)cc1 (stereo not given)	Pf growth 96h 2.08µM
O=C(NCCCO)c1nc2ccccc2s1	none
COc1cccc(CNC(=O)Cn2cc([N+](=O)[O-])cn2)c1	none
COc1ccc(N2CC(C(=O)NCCc3ccc(Cl)cc3)CC2=O)cc1 (stereo not given)	none
O=C(CCCc1c[nH]c2ccccc12)Nc1ccc2ccccc2c1	Shiga inhibitor 68, CHX counter 38
O=C(NCC1CCCO1)c1ccc(Oc2ccc([N+](=O)[O-])cc2)cc1 (stereo not given)	Pf growth 96h 1.5µM
COC(=O)CSc1nc(C)c(C)c(C)c1C(N)=O	Pf growth 96h inconclusive
COc1cccc(S(=O)(=O)Nc2ccc(C(=O)Nc3ccncc3)cc2)c1	Pf growth 96h 8.28µM
CC(=O)Nc1ccc(NC(=O)C(C)OC(=O)CNS(=O)(=O)/C=C/c2ccc(C)cc2)cc1 (stereo not given)	none (no result: NS1 function inh, Shiga inhibitor, SARS PLP yeast, CHX counter)
O=C(Nc1ccc2c(c1)N(Cc1ccccc1)C(=O)c1ccccc1S2)NC1CC1	Pf growth 48h 6.6µM, Pf growth 96h 12µM
CC(=O)N/C(=C/c1ccc2c(c1)OCO2)C(=O)NCC(=O)O	none
CC(O)Cn1c(N2CCCC2)nc2c1c(=O)[nH]c(=O)n2C (stereo not given)	Pf growth 48h inconclusive (no result: Shiga inhibitor)
CCCS(=O)(=O)c1c(S(=O)(=O)CCC)c2ccc(C(N)=O)cn2c1C(=O)c1ccc(OC)cc1	Pf growth 48h inconclusive
Cc1cccc(Nc2nc(C)nc3c2oc2ccccc23)c1	Pf growth 48h inconclusive, Pf growth 96h inconclusive, CHX counter 18.6
Cc1cccc(N2CCN(c3cccc(C)c3)C2c2cccnc2)c1	Pf growth 48h 1.9µM, Shiga inhibitor 71, CHX counter 34
Cc1nnc(NC(=O)Cn2nc(C)c3ccccc3c2=O)s1	none
COC(=O)c1cc[n+](CC(=O)c2ccccc2)cc1	CHX counter 26 (no result: Pf growth 96h)
COc1cc(S(=O)(=O)N(Cc2cccnc2)Cc2cccc(OC)c2OC)ccc1-n1cnnn1	Pf growth 48h inconclusive, Pf growth 96h inconclusive
CC(=O)[C@@H]1[C@@H](C(=O)c2ccccc2)[C@]2(C(=O)Nc3ccccc32)[C@H]2C=Cc3cc(F)ccc3N12	Pf growth 96h inconclusive
CCCCn1c(C(C)NC(=O)c2cccs2)nc2ccccc21 (stereo not given)	Pf growth 48h inconclusive
COc1ccc(C(=O)O/N=C(\N)Cc2ccc(Cl)c(Cl)c2)cc1OC	Pf growth 48h 4.15µM
Cc1c(NS(=O)(=O)c2cc(C(=O)NCc3cccnc3)ccc2Cl)c(=O)n(-c2ccccc2)n1C	none (no result: Pf growth 48h, NS1 function inh, Shiga inhibitor, Pf growth 96h, CHX counter)
O=P(O)(OP(=O)(O)c1ccccc1)c1ccccc1 (tested in a mixture with another compound)	none (no result: Pf growth 48h, Shiga inhibitor, SARS PLP yeast, Pf growth 96h, CHX counter)
Clc1cc(Br)ccc1OCCCNCc1ccccc1	none
COc1cc(C(=O)NCC(c2cccs2)N2CCOCC2)cc(OC)c1OC (stereo not given)	Pf growth 48h inconclusive (no result: NS1 function inh, Shiga inhibitor, CHX counter)
O=C1CSC(=S)N1N=C1CCCCCC1	CHX counter 14.0
CCOc1cccc(C(=O)Nc2nnc(-c3ccco3)s2)c1	Pf growth 48h inconclusive, Shiga inhibitor 91.7, CHX counter 31.3
Cc1ccc(-c2csc(Nc3ccc(C(=O)O)cc3)[n+]2Cc2ccccc2)cc1	Pf growth 48h inconclusive, Pf growth 96h inconclusive
S=c1[nH]ccn1-c1cccc(Cl)c1	none
O=C(O)COn1c(-c2ccc(Cl)cc2)nc2ccc(Cl)cc21	Shiga inhibitor 87
O=C(NCc1ccccc1Cl)C(=O)c1c[nH]c2ccccc12	Shiga inhibitor 70.7, CHX counter 28.8
O=C(Nc1ccc2c(c1)OCO2)C1CC(c2ccccc2Cl)=NO1 (stereo not given)	Shiga inhibitor 48
COc1ccc(S(=O)(=O)NC2CCSc3ccccc32)cc1OC (stereo not given)	none
O=C(NC1=NCCS1)c1ccc([N+](=O)[O-])cc1Cl	none (no result: NS1 function inh)
CC(NS(=O)(=O)c1ccccc1)C(=O)Nc1ccc2c(c1)OCCO2 (stereo not given)	Pf growth 96h 7.4µM
CCOC(=O)CSc1nc(C)c2cc(C)c(C)cc2n1	Pf growth 96h inconclusive
CN(C)Cc1c(O)ccc2c(=O)c(-c3ccccc3Cl)c(C(F)(F)F)oc12	Pf growth 48h inconclusive, Pf growth 96h inconclusive
